# Experimental data as given in PubChem BioAssay AID1347426 (Functional Genomics Laboratory (NCATS/FGL), 2020).
# Among all 31,000 sequences or so, about 1,400 (4.5%) were called active.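 The calls were made as follows: active = median seed-adjusted z-score above 1 or below -1; inactive = the rest.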 This excerpt belongs to a sample that is enriched for actives.
# Experiment: Novel Modifiers of Survival Motor Neuron (SMN) Protein: Gene Identification via Genome-wide siRNA Screen
# Settings: HEK293T SMN2-luciferase reporter, siRNA knockdown, 72 h; actives lie on both sides
# From the text: Spinal muscular atrophy (SMA) is the most common neuromuscular autosomal recessive disorder and one of the leading genetic causes of infant death. SMA results from mutations inducing loss of function or deletion in the survival of motor neuron-1 gene (SMN1), leading to deficiency of the survival motor neuron (SMN) protein. Although a second nearly identical gene, SMN2, is retained in humans, its expression primarily produces an aberrantly spliced isoform that is largely unstable and quickly degraded. We performed a genome-wide RNAi screen using a cell-based reporter assay to identify genes and pathways that modulate SMN protein stability. The screen identified over 200 genes that led to the greatest increase or decrease in luciferase expression.
# Using HEK293T cells stably expressing a luciferase reporter that combines the promoter and splicing based cassettes in tandem with the major portion of the native SMN2 cDNA with luciferase, we performed a genome-wide RNAi screen to identify modulators of SMN protein levels. Luciferase is expressed when full-length SMN protein is generated with luminescence signal proportional to SMN protein levels. Our luciferase-based reporter assay was used to screen Ambion Silencer Select Human Druggable Genome siRNA library (10418 genes, 3 unique siRNAs per gene) using lipid-based reverse transfection.
# Briefly, 1 pmol of each siRNA was spotted to a well of a 384-well plate (Corning, Corning, NY) and 20 microL of serum-free DMEM containing […] of Lipofectamine RNAiMax (Life Technologies, Carlsbad, CA) was then added to each well. Transfected cells were maintained at 37 degrees C in 5% CO2 for 72 hours, 20 microL of ONE-Glo Reagent (Promega) was added to wells for luciferase quantification. Raw luminescence reads were normalized to Ambion(R) Silencer(R) Negative Control #2 siRNA, then log10 transformed. A robust statistical measure of median absolute deviation (MAD) to standardize siRNA activities from each screen. Common Seed Analysis was used to help prioritize clean hits as opposed to those appearing to arise from seed based off-target effects. Candidate modulators were defined as the genes having a MAD score greater than 1.0 or less than -1.0.
row,Sequence,median seed-adjusted z-score
1,CAAGCGGACCAGGACCUAUTT against CSDC2,-0.321 (inactive)
2,GCUUCACUCAGAUUCCGAUTT against DYNC1I2,-0.167 (inactive)
3,CCACCCUAGUUAGACAUCATT against ZNF419,0.0405 (inactive)
4,GGCUGUACAUCGAUAGCUATT against PGM1,0.136 (inactive)
5,GAAAACCCUUGUAAGUAUATT against ZNF354A,0.401 (inactive)
6,GAACUAAUCAGGAAGCUUATT against DHX40,-0.75 (inactive)
7,GCCGGUAUGUGAAGGAGAATT against CLK3,-1.11 (active)
8,GCAUUUACUCGCUCUUCAATT against KCNK12,1.04 (active)
9,GCAAGUUAGUGGAUUAAAATT against FOXP1,-0.198 (inactive)
10,CAUCAUGACAUGUAUGAUUTT against PAFAH1B3,-0.381 (inactive)
11,CAGUCGUCAUAAUACUGCATT against SMC4,0.646 (inactive)
12,CGGUGCUCCCUGUCAUAAATT against CCR2,-0.00107 (inactive)
13,CGCCUGGUCUAUGAACUUUTT against SCARF1,-0.324 (inactive)
14,GACUACGACUGGUUCUUCATT against CSGLCA-T,0.146 (inactive)
15,CAUUCGAUCUAGCAAAUUATT against TUBB1,-0.289 (inactive)
16,GGAAGAAGGUAUUCCGUAUTT against CHD5,-0.195 (inactive)
17,GCAAGGUUUAAUGAACAAATT against GTF2E1,1.76 (active)
18,CCUGAUUACUAUAAGAUCATT against BRD4,1.13 (active)
19,CCGGGAAAGUAGAAUUACATT against IGF2BP1,-0.993 (inactive)
20,CACGAAAUCAUGCAAAUCATT against RPL17,-0.13 (inactive)
21,GGGUUGGUUUGGGCCUGAATT against SOX12,0.478 (inactive)
22,GGGAAAAAGUUCUUGCGUATT against USP12,0.121 (inactive)

row,Sequence,median seed-adjusted z-score
1,GGAAUGCUAUGAUAGACGATT against GNAQ,-1.23 (active)
2,CUUUUGCCUGUAGCCCAUATT against GCS1,0.819 (inactive)
3,GGAUGUUCACAACCGAAUUTT against CTNNB1,0.0802 (inactive)
4,GUGACGGCUUUAGACCUGATT against PRTFDC1,0.493 (inactive)
5,GGAGAACUACCAGAACCUUTT against ZNF74,1.17 (active)
6,AUGGUUACCUGUUCACCUATT against SLC7A10,-0.732 (inactive)
7,AGCUGGGCUUUAUCGUGGATT against P2RX2,0.0454 (inactive)
8,ACACCAGCCUUGCACCUGATT against NCR1,-0.26 (inactive)
9,GCCUAGAGGAUACCCAAAATT against NPVF,0.588 (inactive)
10,CCUGUGGUUUGCUAUCUAATT against SLC24A5,-0.166 (inactive)
11,GGAUGAUGUGCGUAACAGATT against HAO1,0.421 (inactive)
12,AAAACUUACGAACAACAAATT against TBR1,-0.388 (inactive)
13,GCUACAUCUUUAUAAGGGATT against IL12RB2,0.368 (inactive)
14,CCGUCAUGGUUGAUGGAGATT against SEMA4D,0.309 (inactive)
15,GCACGUACUUGAUUCAGCATT against ZNF34,0.0391 (inactive)
16,GAACCUCGUUUCGAAAUUUTT against RIOK2,-0.16 (inactive)
17,GGAAGAAUGUGGUUUGCGATT against GFOD2,-0.0447 (inactive)
18,CCCUGUCAUCUAUGCUCUATT against CNR2,0.33 (inactive)
19,AGAUCUUCGCAAAUACUGUTT against KRT18,0.558 (inactive)
20,CUACUUCCUUUAUCCCGAUTT against BDH1,-0.0253 (inactive)
21,AGCUGAUGUUCGAGCAGUATT against ACTL6B,0.0703 (inactive)
22,CAUCAACUAUAUCACAGUATT against ATP13A5,0.241 (inactive)

row,Sequence,median seed-adjusted z-score
1,AGAUCAACCUGCUUCCCGATT against PDK2,-0.481 (inactive)
2,GAAUUGCUCCACCAGAUAATT against NAALAD2,-0.00068 (inactive)
3,AGAUGUACGAGGAAAAGUATT against WNK4,0.385 (inactive)
4,GGACUUACACUCUUAGGAATT against MAOB,0 (inactive)
5,CCGCAGUGGAAAUACCAUATT against ANGEL1,-0.332 (inactive)
6,GCCUCAUCGUUCUGCAGAATT against ZNF628,-0.121 (inactive)
7,GCAUAGGAUUCAUUGAGUUTT against NME1,0.188 (inactive)
8,GAGCGAAGAUGUCCGAAAATT against MIPEP,-0.169 (inactive)
9,AGUAAUAGUUCAAACCUUUTT against ZNF664,1.08 (active)
10,GACCUUCACCGUUACGUUATT against HDLBP,-1.18 (active)
11,GUACAGCUCUUAUCGUUCATT against PPRC1,0 (inactive)
12,GGCCUACUGUGGAAUUGGATT against TTC3,-1.17 (active)
13,GCCUUAUGUAUGCACAGAATT against HKR1,-0.358 (inactive)
14,CAUUCUGUGGUGAAACAUUTT against SCLY,0.00396 (inactive)
15,GAGAUGCUGUGAGUAGGUATT against TTC9C,-0.571 (inactive)
16,GCAACAUGCAGAUAGGUUATT against PHF14,0.354 (inactive)
17,GCAUAAAACUGAAGGUGGATT against PTPRN,-0.272 (inactive)
18,CGGCUACGACGAUUACGAATT against MYO15A,0.0508 (inactive)
19,CCCAGACAAAUUACCUAUATT against CAD,2.37 (active)
20,GGAUGAGAAAGUCGUGAAATT against TSHZ2,-0.361 (inactive)
21,GGCGUACGGUGAGAACAUUTT against ATP1B1,0.971 (inactive)
22,GCAGGGUGCACAUAUCAUUTT against VNN3,0.343 (inactive)

row,Sequence,median seed-adjusted z-score
1,GAAAGUGCUCGGUGCCUUUTT against HBB,-0.151 (inactive)
2,CGGAUACGCUAAAAAUCAATT against B3GNTL1,0 (inactive)
3,GGUGGAAGUGGUCAACGUATT against DUSP21,-0.0724 (inactive)
4,GGACAGGAAGAUACAAGAATT against GPR113,-0.434 (inactive)
5,GGGACGAGAUCAACGAGAATT against KIF5A,-0.348 (inactive)
6,GAAUGGACUGGUACCUAUUTT against ALDOB,-1.34 (active)
7,GCUUGAAGAGUUUGGCUGGTT against DUSP15,0 (inactive)
8,AGGAGGUUACGGCACAAAATT against STK11,0.348 (inactive)
9,UAACAAAUCCUAUUAGAUUTT against CTBP2,-0.241 (inactive)
10,CCAUCUAUUCAGAGACGUATT against MUTYH,0.024 (inactive)
11,CUACCCAACCUGUAGCUAATT against UBE2J1,-1.2 (active)
12,GCGAUUGCUUUGAUGGGUATT against LTBP1,0.143 (inactive)
13,ACCCAACUCUUACUCUUAATT against RNF7,-1.18 (active)
14,AUAAAUUCCUGAUUGCUAATT against CXCL6,0.802 (inactive)
15,GAAGUCACGUCACUACUUATT against ZNF644,0.389 (inactive)
16,GCACGAAAAUCCCGACAUATT against DDX54,0 (inactive)
17,CUACCAAUAUGAUAGGUUATT against DDX17,0.231 (inactive)
18,GCAUCACACUCACAUCCCATT against DNASE2,-1.23 (active)
19,GGAUAUUAAGGACAGGAAATT against RAN,-3.09 (active)
20,CGCACACGUAGAGACCUUATT against PNN,1.29 (active)
21,GCUCGAUUAACAAAAUAUATT against SLC30A5,0.401 (inactive)
22,GCAACACCCAGGUAGUUUUTT against EIF4A1,-1.05 (active)

row,Sequence,median seed-adjusted z-score
1,AGAACUUGAUGCUCCGAGATT against ITGA7,0.13 (inactive)
2,CAACGAGAAUGACUGCUGATT against PTPDC1,-0.191 (inactive)
3,GAAGGAAGAUGGUAAGGGATT against IL6ST,-0.518 (inactive)
4,GAGUAGUUUAGAUAAGUUATT against SPAG9,0.0795 (inactive)
5,GGUUAGGGCUUGACCCAAATT against HIBADH,0.234 (inactive)
6,GGAUCUGACAGACAAUGAUTT against ABCC3,-0.549 (inactive)
7,GGGAAGUCUUUUAAUCGUATT against ZNF780B,-0.332 (inactive)
8,GCAUUUGUAGGGUUACGGATT against GABRG1,0.312 (inactive)
9,GGACAAGGGAUUAAUAGUATT against ARID1A,-1.14 (active)
10,GGAUGAAGAACGAAUGGUATT against ENDOD1,-0.138 (inactive)
11,ACAAUGAACUGGAUCAACATT against TBX20,0.00303 (inactive)
12,GGCAGAGCCUGACCACUUUTT against LOC100137047-PLA2G4B,-0.022 (inactive)
13,CCCUGGUAGUCAAAAACGATT against PHKB,-0.142 (inactive)
14,GUACCUUUUCCAAACCAAATT against SETD8,-1.52 (active)
15,GAUCCUAAUAUGAAGUUAUTT against FUBP1,-1.52 (active)
16,AUCUAGACUUCUCUUUAUATT against FHL3,0.105 (inactive)
17,GAACGGGUAUGUGGAGAUATT against INHBA,0.361 (inactive)
18,CAAACUAUCUCUGAAAAUATT against TRYX3,2.3 (active)
19,CCAGAAUGCCCAUAUCACATT against RS1,-0.684 (inactive)
20,GACUUUCAGUUCUUACGAUTT against CCNB3,0 (inactive)
21,GCUUACUAGUUUGAACGGATT against SPATA5,-1.04 (active)
